Source: PubChem (National Center for Advancing Translational Sciences (NCATS))
Shown are actives, neighbours in structure and some others; about 3.4% of the full set was active somewhere.
AmpC no deterg: AmpC beta-lactamase inhibition without detergent | P00811 | AmpC nitrocefin hydrolysis, absorbance 480 nm, 0.0001% Triton | Potency, µM (highest dose often 57.1 µM), for the others: at the top dose activity change, negative = inhibition, hits mostly inhibitors | 330,000 compounds, 0.52% hits | AID 485341;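 further: plate controls were no compound for no effect and no enzyme for full effect; nearly all actives have a fitted effect of over 20% in size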
Target sequence (P00811 whole entry, looked up): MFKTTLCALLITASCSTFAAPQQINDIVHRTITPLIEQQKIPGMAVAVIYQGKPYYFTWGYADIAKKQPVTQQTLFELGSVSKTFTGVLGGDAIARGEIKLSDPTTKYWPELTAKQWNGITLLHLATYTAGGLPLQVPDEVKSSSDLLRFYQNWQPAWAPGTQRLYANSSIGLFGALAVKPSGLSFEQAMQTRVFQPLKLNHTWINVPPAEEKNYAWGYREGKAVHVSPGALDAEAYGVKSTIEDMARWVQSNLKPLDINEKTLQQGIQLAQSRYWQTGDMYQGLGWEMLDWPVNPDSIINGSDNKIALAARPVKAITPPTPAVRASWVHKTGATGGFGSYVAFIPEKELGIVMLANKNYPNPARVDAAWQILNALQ
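20 mM phosphate pH 7.0 + 0.01% (detergent screen) or 0.0001% Triton X-100; 5.3 nM AmpC reagent; cpd preinc 15 min RT; nitrocefin (800 uM stock) to start; A480 q20 s × 4 min; Activity was normalised to no-enzyme and no-compound control wells.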
AmpC inh detg: AmpC beta-lactamase inhibition with detergent present | P00811 | AmpC hydrolysis of nitrocefin, absorbance 480 nm, 0.01% Triton | Potency, µM (series often up to 114 µM), for inactives: at the top dose activity change, negative = inhibition, usual class: inhibitors | 370,000 compounds, 0.041% hits | AID 485294;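 further: 0% = no-compound wells and -100% = no-enzyme wells; nearly all actives have a fitted effect of over 25% in size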
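20 mM phosphate pH 7.0 + 0.01% (detergent screen) or 0.0001% Triton X-100; 5.3 nM AmpC reagent; cpd preinc 15 min RT; nitrocefin (800 uM stock) to start; A480 q20 s × 4 min; Activity was normalised to no-enzyme and no-compound control wells.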
Sm TGR inh: S. mansoni TGR enzyme inhibition. purified TGR, DTNB reduction, TNB absorbance 405 nm. 360,000 compounds, 3% hits. Q962Y6. AID 485364. Potency, µM (top dose mostly 114 µM), without a hit: top-dose activity change, negative = inhibition, actives largely listed as inhibitors; further: nearly all actives have a fitted effect of over 60% in size
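First, TGR (20 nM dispensed) and NADPH were mixed with compound. Second, a 15 min room-temperature incubation followed. Third, further NADPH and then DTNB were added to start the reaction. Finally, TNB absorbance was monitored kinetically.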
Giardia FBPA inh: inhibitors of Giardia lamblia fructose-1,6-bisphosphate aldolase | A8B2U2 | purified Giardia FBPA | Potency, µM (highest dose often 59.6 µM), for inactives: at the highest dose activity, negative = inhibition, usual class: inhibitors | 290,000 compounds, 0.71% hits; further: nearly all actives have a fitted effect of over 55% in size
Target sequence (A8B2U2 whole entry, looked up): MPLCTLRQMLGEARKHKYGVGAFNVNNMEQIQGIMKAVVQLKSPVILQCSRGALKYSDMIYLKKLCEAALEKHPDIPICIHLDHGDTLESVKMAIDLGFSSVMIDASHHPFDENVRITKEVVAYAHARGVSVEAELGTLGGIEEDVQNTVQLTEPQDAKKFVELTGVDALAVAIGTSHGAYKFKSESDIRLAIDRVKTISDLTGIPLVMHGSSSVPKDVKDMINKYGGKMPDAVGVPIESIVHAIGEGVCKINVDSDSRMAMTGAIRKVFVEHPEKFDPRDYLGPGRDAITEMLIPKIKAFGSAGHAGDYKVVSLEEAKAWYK
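40 nM FBPA preincubated 10 min at RT with compound (up to 57.5 uM final), then substrate plus GAPDH/TPI/NAD/arsenate coupling and diaphorase/resazurin added. Fluorescence read after 20 min at RT, 525/598 nm.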
RE007 growth inh: less growth of the S. pombe RE007 Vpr strain; S. pombe RE007 Vpr strain, BacTiter-Glo ATP luminescence, 24 h; Potency, µM (titrated, usually from 92.2 µM), inactives show at the top dose activity change, negative = less growth, actives largely listed as inhibitors; 360,000 compounds, 0.21% hits; AID 651644; active means well fitted falling curve with a large enough effect; inconclusive means small, poorly fitted or top-dose-only effect; inactive means no such curve, though single readings can be large or run the other way; further: nearly all actives have a fitted effect of over 50% in size
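Fission yeast RE007 carrying one integrated HIV-1 vpr copy, seeded at OD 0.01 in PMG+AL medium with 23 nL pinned compound. Grown 24 h at 30 degrees; viability read by BacTiter-Glo luminescence after 5 min.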
Starred values were filed as active, the others as inactive; [ ] = dose if it differs, or a comment. Unless noted, the call rests on the fitted dose curve; in most records, active means well fitted curve in the direction sought with a large enough effect; inconclusive means small, poorly fitted or top-dose-only effect, or another doubt; inactive means no such curve, though single readings can be large; an effect the other way counts as inactive or inconclusive. Unless noted, on the % scale 0 is the no-effect control and ±100 the full control effect; potency means the concentration at half of the fitted maximal effect.

Screening COc1ccccc1C(=O)NCCC(=O)N(Cc1ccco1)Cc1cccs1 returned AmpC no deterg -1%, AmpC inh detg -8%, Sm TGR inh inconclusive and RE007 growth inh 12%.
Screening COc1ccc(NC(C)=O)cc1S(=O)(=O)Nc1cccc(S(=O)(=O)NC2=NCCC2)c1 returned AmpC no deterg -6%, AmpC inh detg -1%, Sm TGR inh -24% and RE007 growth inh 10%.
COc1ccc(CCNC(=O)c2cc(S(=O)(=O)N(C)C)ccc2N2CCCC2)cc1OC was read as AmpC no deterg 32%, AmpC inh detg 3%, Sm TGR inh -11% and RE007 growth inh -14%.
For O=C(/C=C/c1ccco1)Nc1cccnc1Cl the results were AmpC no deterg -8%, AmpC inh detg 4%, Sm TGR inh 5.6µM*, Giardia FBPA inh -20% and RE007 growth inh -2%.
CCOc1ccc(-c2nc(S(=O)(=O)c3ccccc3)c(N3CCC(C(N)=O)CC3)o2)cc1 was read as AmpC no deterg 16%, AmpC inh detg 3%, Sm TGR inh 35µM* and RE007 growth inh -10%.
Brc1cccc(-c2n[nH]c(-c3ccccc3)n2)c1 was read as AmpC no deterg 8.9µM*, AmpC inh detg -4%, Sm TGR inh 10%, Giardia FBPA inh -11% and RE007 growth inh inconclusive.
`Cc1ccc(/C=C/C(=O)Nc2ccc([N+](=O)[O-])cc2)o1` gave AmpC no deterg -22%, AmpC inh detg 1%, Sm TGR inh 16µM*, Giardia FBPA inh -25% and RE007 growth inh -3%.
CC(C)(C)c1ccc(COn2c(=O)c(-c3ccco3)[n+]([O-])c3ccccc32)cc1 was read as AmpC no deterg -31%, AmpC inh detg 3%, Sm TGR inh 18µM*, Giardia FBPA inh -29% and RE007 growth inh -8%[3.69 µM].
`COC1(NC(=O)c2ccccc2)C(C)=CC(=O)C=C1C` gave AmpC no deterg -2%, AmpC inh detg -5%, Sm TGR inh 25µM*, Giardia FBPA inh -10% and RE007 growth inh -3%.
`Oc1ccc(/C=N/NC(=S)Nc2cccnc2)c(O)c1` gave AmpC no deterg -29%, AmpC inh detg -13%, Sm TGR inh -17%, Giardia FBPA inh -5% and RE007 growth inh 4%.
For Cc1n[nH]c(=O)c2c(NC(=O)COC(=O)Cc3ccc(Cl)cc3Cl)oc(C)c12 the results were AmpC no deterg -16%, AmpC inh detg -3%, Sm TGR inh inconclusive and RE007 growth inh 7%.
Cc1ccc(NC(=O)c2nc(-c3ccncc3)no2)c(Cl)c1 was read as AmpC inh detg 0% and Sm TGR inh 12%.
For CCOc1cc(-c2ccc3c(c2)OCO3)cc(=O)c2c(C)oc(C)c12 the results were AmpC no deterg -23%, AmpC inh detg inconclusive, Sm TGR inh 35µM* and Giardia FBPA inh inconclusive.
CCOC(=O)/C=C/S(=O)(=O)c1ccc(NC(C)=O)cc1 was read as AmpC no deterg -14%, AmpC inh detg inconclusive, Sm TGR inh 0.32µM*, Giardia FBPA inh -1% and RE007 growth inh inconclusive.
Screening CC(C)(C)CN1CCNC[C@H]1Cc1cccc2ccccc12 returned AmpC no deterg 0%, AmpC inh detg inconclusive, Sm TGR inh 22µM* and RE007 growth inh -13%.
CC(=O)c1cc2c(cc1NC(=O)CCCC(=O)O)OCO2 was read as AmpC no deterg -18%, AmpC inh detg 1%, Sm TGR inh -15%, Giardia FBPA inh 6% and RE007 growth inh -4%.
COc1ccc(CNC(=O)C2CCC(=O)N(CC3CCCCC3)C2)cc1 (stereo not given) was read as AmpC no deterg -15%, AmpC inh detg 8%, Sm TGR inh 0% and RE007 growth inh -12%.
For Cc1ccc(S(=O)(=O)Cc2ccc(C(=O)N3CCN(c4cc(C)ccc4C)CC3)o2)cc1 the results were AmpC no deterg -18%, AmpC inh detg -11%, Sm TGR inh 1%, Giardia FBPA inh 1% and RE007 growth inh 16%.
Screening O=C(c1ccc(Br)cc1)N1CCN(Cc2ccccc2)CC1 returned AmpC no deterg 39%, AmpC inh detg inconclusive, Sm TGR inh -27%, Giardia FBPA inh -1% and RE007 growth inh -16%.
`Cc1cc(C)c2ccc(C)[n+]([O-])c2c1O` gave AmpC no deterg -15%, AmpC inh detg 0%, Sm TGR inh 13µM*, Giardia FBPA inh -13% and RE007 growth inh -14%.
Screening Cc1ccc(-c2ccc(CCC(=O)O)n2-c2ccc(C(C)C)cc2)cc1 returned AmpC inh detg -10% and Sm TGR inh 40µM*.
O=C(Cn1cnc2c(NCc3ccccc3)ncnc21)NCC1CCCO1 (stereo not given) was read as AmpC no deterg -12% and RE007 growth inh 7%.
CCOc1ccc(-c2cc(-c3nc(-c4ccc(OC)c(OC)c4)no3)[nH]n2)cc1 was read as AmpC inh detg -8% and Sm TGR inh 0%.
For COCCN=c1scc(-c2ccco2)n1/N=C/c1ccc(O)c(O)c1O the results were AmpC no deterg inconclusive, AmpC inh detg -5%, Sm TGR inh 13µM*, Giardia FBPA inh 18µM* and RE007 growth inh -25%.
CCc1cc(C(c2ccc(F)cc2)N2CCOCC2)c(NC(=O)c2ccccc2)s1 (stereo not given) was read as AmpC no deterg -31%, AmpC inh detg 1%, Sm TGR inh 4µM* and RE007 growth inh 11%.
O=C1NC2(CCCCCC2)C(=O)N1Cc1ccc(F)cc1Cl was read as AmpC no deterg -25%, AmpC inh detg -2%, Sm TGR inh -11%, Giardia FBPA inh 0% and RE007 growth inh -9%.
`Cc1ccc(-c2nc(S(=O)(=O)c3ccc(C)cc3)c(N3CCCCC3)o2)cc1` gave AmpC inh detg 1% and Sm TGR inh 8.9µM*.
`O=C(O)c1cccc(NS(=O)(=O)c2ccc3nnn(O)c3c2)c1` gave AmpC no deterg 2%, AmpC inh detg -5%, Sm TGR inh -6%, Giardia FBPA inh inconclusive and RE007 growth inh -7%.
Screening CCOc1ccccc1NC(=O)c1c(NCc2sccc2C)sc2c1CCC(C)C2 (stereo not given) returned AmpC inh detg -10% and Sm TGR inh -2%.
